Test results published in PubChem BioAssay (Tox21).
Values joined by “and” are separate entries in the source; they are usually repeats but may differ in a detail not shown here. Equal entries are not always repeated. Records with an inconclusive call do not appear. Entries that show only a call come without a potency. A structure can be active in one record and inactive in another. Active and inactive are the calls of the source. Unless noted, the call rests on the fitted dose curve.

Key:
[1] = qHTS assay to identify small molecule agonists of the sonic hedgehog signaling (Shh) pathway (AID 1259368);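 further: NIH/3T3-derived 3T3Gli1-Luc cells carrying a stable Gli1-driven firefly luciferase reporter; series mostly up to about 92 µM; nearly all actives have a fitted effect of over 15% in size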
How it was run: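 Steps: seed 3T3 Gli1-Luc cells, incubate 4 hr at 37 C, pin-transfer compounds in DMSO alongside a positive control, incubate 24 hr, add luciferase detection reagent, wait 30 min at room temperature, read luminescence.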

[2] = qHTS assay to identify small molecule antagonists of the sonic hedgehog signaling (Shh) pathway (AID 1259369); further: nearly all actives have a fitted effect of over 45% in size; further: potency means the concentration at half of the fitted maximal effect
How it was run: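 Inhibition of Shh signalling is measured as reduced Gli1-response-element firefly luciferase output in an NIH/3T3-derived stable reporter clone stimulated with conditioned medium for 24hr.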

[3] = qHTS assay to identify small molecule agonists of the estrogen receptor beta (ER-beta) signaling pathway - cell viability counter screen (AID 1259380; active means well fitted curve in the direction sought with a large enough effect in the repeat runs; an effect the other way counts as inactive or inconclusive; further: nearly all actives have a fitted effect of over 30% in size; further: potency means the concentration at half of the fitted maximal effect)
How it was run: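 Same-well viability counter screen. Cells: ER-beta-UAS-bla HEK293T, plated 6 hr before compound, in 2% charcoal-stripped FBS. Compound exposure 16 hr, 37C; viability by CellTiter-Glo luminescence after 30 min at room temperature.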

[4] = qHTS assay to identify small molecule antagonists of the estrogen receptor beta (ER-beta) signaling pathway - cell viability counter screen (AID 1259382; active means well fitted curve in the direction sought with a large enough effect in the repeat runs; an effect the other way counts as inactive or inconclusive; further: nearly all actives have a fitted effect of over 55% in size; further: potency means the concentration at half of the fitted maximal effect)
How it was run: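 Following a 6 hr plating period, HEK293T cells carrying a UAS-driven beta-lactamase reporter under ER-beta control received compounds and 1nM E2 (final). After 16 hr at 37C and 2 hr substrate loading, CellTiter-Glo luminescence indicated viability.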

[5] = biological target: Estrogen receptor (Homo sapiens) (UniProt P03372); assay: qHTS assay to identify small molecule agonists of the estrogen receptor alpha (ER-alpha) signaling pathway in the presence of an antagonist (AID 1259383); further: top concentration of the series differs between compounds; nearly all actives have a fitted effect of over 15% in size
How it was run: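 Cells are hormone-deprived for 5 days (charcoal-stripped FBS, no phenol red), plated for 24hr, spiked with 10.0nM ICI-182,780, then dosed at 15 concentrations. After 22hr at 37C, ONE-Glo luminescence reports ERE-luciferase activity.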

[6] = qHTS assay to identify small molecule agonists or antagonists of the thyroid stimulating hormone receptor (TSHR) signaling pathway - wild type cell line counter screen (AID 1259384)
How it was run: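 Wild-type Hek293 cells, 800/well, 18 h at 37C, then compound with Ro20-1724 for 30 min RT. cAMP by HTRF (cAMP-d2/anti-cAMP cryptate), 1 h RT, fluorescence read. 15 concentrations, triplicates.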

[7] = biological target: Thyrotropin receptor (Homo sapiens) (UniProt P16473); assay: qHTS assay to identify small molecule antagonists of the thyroid stimulating hormone receptor (TSHR) signaling pathway (AID 1259385); further: nearly all actives have a fitted effect of over 20% in size
How it was run: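 TSHR-HEK293 cells (800/well) plated 18 h, then compounds with Ro20-1724 and TSH at 1.5 ng/mL final, 30 min at room temperature. cAMP quantified by HTRF (cAMP-d2/anti-cAMP-cryptate, 1 h); 15 concentrations in triplicate.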

[8] = qHTS assay to identify small molecule agonists of the estrogen receptor alpha (ER-alpha) signaling pathway in the presence of an antagonist - cell viability counter screen (AID 1259386; active means well fitted curve in the direction sought with a large enough effect in the repeat runs; an effect the other way counts as inactive or inconclusive;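 further: cells exposed to compounds for 22 h at 37 °C before the viability read; nearly all actives have a fitted effect of over 30% in size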; further: potency means the concentration at half of the fitted maximal effect)
How it was run: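 Cells are starved of estrogens for 5 days in charcoal-stripped serum, seeded for 24hr and co-treated with ICI-182,780 (10.0nM final) and test compounds. After 22hr at 37C, viability is read as CellTiter-Fluor fluorescence.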

[9] = biological target: Progesterone receptor (Homo sapiens) (UniProt P06401); assay: qHTS assay to identify small molecule agonists of the progesterone receptor (PR) signaling pathway (AID 1346784); further: nearly all actives have a fitted effect of over 30% in size
How it was run: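 Using charcoal-stripped serum (2%) to limit endogenous steroids, PR-UAS-bla HEK 293T cells received compounds for 16 hr at 37C after 6 hr plating; beta-lactamase FRET fluorescence was recorded following 2 hr substrate loading at room temperature.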

[10] = biological target: Progesterone receptor (Homo sapiens) (UniProt P06401); assay: qHTS assay to identify small molecule antagonists of the progesterone receptor (PR) signaling pathway (AID 1346795; active means well fitted inhibition curve with a large enough effect in the signal ratio in the repeat runs, not every such curve was filed as active; the % refers to the signal ratio)
How it was run: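 Inhibition of R5020-induced (1 nM final) beta-lactamase reporter signal in PR-UAS-bla HEK293T cells was scored by FRET fluorescence after overnight (16 hr) compound treatment.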

[11] = qHTS assay to identify small molecule agonists of the progesterone receptor (PR) signaling pathway - cell viability counter screen (AID 1346799); further: nearly all actives have a fitted effect of over 45% in size; further: potency means the concentration at half of the fitted maximal effect
How it was run: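 Cytotoxicity in PR-bla HEK293T cells: 16 h compound, 37C; CellTiter-Glo added post-FRET read; luminescence after 30 min RT.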

[12] = qHTS assay to identify small molecule antagonists of the TGF-beta/Smad signaling pathway - cell viability counter screen (AID 1346824; active means well fitted curve in the direction sought with a large enough effect in the repeat runs; an effect the other way counts as inactive or inconclusive; further: nearly all actives have a fitted effect of over 50% in size)
How it was run: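 SBE-bla HEK 293T cells, incubated overnight, then compound plus 0.25 ng/mL TGF-beta1 (stock added) for 5 hr at 37 C. Viability was read in the same wells by CellTiter-Glo luminescence after 30 min at room temperature.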

[13] = qHTS assay to identify small molecule agonists of the TGF-beta/Smad signaling pathway - cell viability counter screen (AID 1346829; active means well fitted curve in the direction sought with a large enough effect in the repeat runs; an effect the other way counts as inactive or inconclusive; further: top concentration of the series differs between compounds; nearly all actives have a fitted effect of over 45% in size)
How it was run: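 Cytotoxicity counter screen: CellTiter-Glo luminescence (30 min, room temperature) measured in the SBE-bla HEK 293T reporter wells after 5 hr compound treatment at 37 C and the 2 hr substrate step.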

[14] = biological target: Thyrotropin-releasing hormone receptor (Homo sapiens) (UniProt P34981); assay: qHTS assay to identify small molecule antagonists of the thyrotropin-releasing hormone receptor (TRHR) signaling pathway (AID 1346877; active means well fitted inhibition curve with a large enough effect in the repeat runs, not every such curve was filed as active; further: series mostly up to about 51 µM)
How it was run: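 Cells (TRHR-HEK293) are plated and kept 18 h at 37 °C/5% CO2. A calcium-sensitive dye is added for 2 h, compound follows for 5 min at room temperature, and TRH is then given at 1 nM final.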

[15] = qHTS assay to identify small molecule agonists of the androgen receptor (AR) signaling pathway in the presence of an antagonist - cell viability counter screen (AID 1259379; active means well fitted curve in the direction sought with a large enough effect in the repeat runs; an effect the other way counts as inactive or inconclusive; further: nearly all actives have a fitted effect of over 25% in size; further: potency means the concentration at half of the fitted maximal effect)
How it was run: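 Fluorescence from CellTiter-Fluor, added after 15 hr and read 1 hr later, gave cell viability. Cells were MDA-kb2 exposed to compounds (15 concentrations) in the presence of 3.0uM nilutamide at 37C, 0% CO2.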

[16] = qHTS assay to identify small molecule antagonists of the progesterone receptor (PR) signaling pathway - cell viability counter screen (AID 1346798; active means well fitted curve in the direction sought with a large enough effect in the repeat runs; an effect the other way counts as inactive or inconclusive; further: nearly all actives have a fitted effect of over 50% in size; further: potency means the concentration at half of the fitted maximal effect)
How it was run: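 ATP content as viability readout: CellTiter-Glo luminescence, 30 min room temperature, in PR-UAS-bla HEK293T cells after 16 hr compound/R5020 treatment at 37C and 5% CO2.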

[17] = qHTS assay to identify small molecule agonists of the TGF-beta/Smad signaling pathway (AID 1346859; active means well fitted activation curve with a large enough effect in the signal ratio in the repeat runs, not every such curve was filed as active; the % refers to the signal ratio; further: series mostly up to about 77 µM)
How it was run: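 Stable Smad binding element-beta-lactamase HEK 293T cells; 5 hr compound exposure at 37 C under 5% CO2; 2 hr room-temperature substrate step; fluorescence excited at 405 nm, collected at 460 nm and 530 nm.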

[18] = biological target: Estrogen receptor beta (Homo sapiens) (UniProt Q92731); assay: qHTS assay to identify small molecule agonists of the estrogen receptor beta (ER-beta) signaling pathway (AID 1259377; active means well fitted activation curve with a large enough effect in the signal ratio in the repeat runs, not every such curve was filed as active; the % refers to the signal ratio)
How it was run: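 In HEK293T cells bearing a UAS-beta-lactamase reporter under ER-beta control, DMSO-delivered compounds were incubated for 16 hr at 37C. Activity was detected as fluorescence 2 hours after LiveBLAzer B/G FRET substrate addition.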

[19] = biological target: Estrogen receptor beta (Homo sapiens) (UniProt Q92731); assay: qHTS assay to identify small molecule antagonists of the estrogen receptor beta (ER-beta) signaling pathway (AID 1259378; active means well fitted inhibition curve with a large enough effect in the signal ratio in the repeat runs, not every such curve was filed as active; the % refers to the signal ratio)
How it was run: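 ER-beta-UAS-bla HEK293T cells in 2% charcoal-stripped FBS medium treated with compound plus 1nM final 17-beta-estradiol for 16 hr at 37C. Beta-lactamase reporter read by FRET substrate fluorescence after 2 hours at room temperature.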

Chain of Progesterone receptor (Homo sapiens) (P06401 whole entry, looked up): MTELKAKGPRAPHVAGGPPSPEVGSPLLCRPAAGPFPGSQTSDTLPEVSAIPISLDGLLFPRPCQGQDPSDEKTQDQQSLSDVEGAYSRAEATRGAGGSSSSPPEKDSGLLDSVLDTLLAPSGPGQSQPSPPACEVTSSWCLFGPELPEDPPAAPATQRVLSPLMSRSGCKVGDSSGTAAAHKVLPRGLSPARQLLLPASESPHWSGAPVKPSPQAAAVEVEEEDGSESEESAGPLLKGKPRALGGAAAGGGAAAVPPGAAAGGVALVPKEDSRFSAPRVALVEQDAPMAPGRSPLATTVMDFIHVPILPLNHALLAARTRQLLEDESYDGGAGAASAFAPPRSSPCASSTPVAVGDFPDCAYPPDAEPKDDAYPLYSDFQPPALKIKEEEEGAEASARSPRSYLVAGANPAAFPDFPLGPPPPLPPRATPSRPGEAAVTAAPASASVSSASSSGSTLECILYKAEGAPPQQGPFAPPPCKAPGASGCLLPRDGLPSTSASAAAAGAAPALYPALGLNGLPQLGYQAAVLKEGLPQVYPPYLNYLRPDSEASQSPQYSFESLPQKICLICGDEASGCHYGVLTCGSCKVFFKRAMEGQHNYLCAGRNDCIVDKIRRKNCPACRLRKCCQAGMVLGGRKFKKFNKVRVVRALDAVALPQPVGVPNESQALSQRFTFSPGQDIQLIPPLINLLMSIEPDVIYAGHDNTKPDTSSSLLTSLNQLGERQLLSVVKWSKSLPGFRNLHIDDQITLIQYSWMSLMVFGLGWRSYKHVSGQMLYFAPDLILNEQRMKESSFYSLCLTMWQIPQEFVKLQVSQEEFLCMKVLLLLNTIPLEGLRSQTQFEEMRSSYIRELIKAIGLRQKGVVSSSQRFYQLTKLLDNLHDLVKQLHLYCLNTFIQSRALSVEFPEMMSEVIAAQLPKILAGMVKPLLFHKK
Chain of Estrogen receptor (Homo sapiens) (P03372 whole entry, looked up): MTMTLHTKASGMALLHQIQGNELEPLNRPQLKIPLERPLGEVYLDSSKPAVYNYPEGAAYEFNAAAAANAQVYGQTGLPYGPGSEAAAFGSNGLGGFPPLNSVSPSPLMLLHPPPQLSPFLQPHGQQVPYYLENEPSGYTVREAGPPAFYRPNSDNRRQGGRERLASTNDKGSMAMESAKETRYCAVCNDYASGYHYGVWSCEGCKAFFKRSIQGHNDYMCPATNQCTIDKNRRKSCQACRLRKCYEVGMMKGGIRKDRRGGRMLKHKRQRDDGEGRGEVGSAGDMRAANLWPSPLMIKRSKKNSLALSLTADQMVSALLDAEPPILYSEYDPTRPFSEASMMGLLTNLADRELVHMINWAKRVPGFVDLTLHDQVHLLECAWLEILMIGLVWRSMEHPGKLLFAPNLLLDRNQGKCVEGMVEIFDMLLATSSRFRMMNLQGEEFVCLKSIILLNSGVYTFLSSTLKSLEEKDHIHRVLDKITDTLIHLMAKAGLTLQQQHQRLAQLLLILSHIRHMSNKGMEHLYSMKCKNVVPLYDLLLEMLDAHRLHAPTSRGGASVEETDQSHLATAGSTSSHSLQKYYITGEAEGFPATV
Chain of Estrogen receptor beta (Homo sapiens) (Q92731 whole entry, looked up): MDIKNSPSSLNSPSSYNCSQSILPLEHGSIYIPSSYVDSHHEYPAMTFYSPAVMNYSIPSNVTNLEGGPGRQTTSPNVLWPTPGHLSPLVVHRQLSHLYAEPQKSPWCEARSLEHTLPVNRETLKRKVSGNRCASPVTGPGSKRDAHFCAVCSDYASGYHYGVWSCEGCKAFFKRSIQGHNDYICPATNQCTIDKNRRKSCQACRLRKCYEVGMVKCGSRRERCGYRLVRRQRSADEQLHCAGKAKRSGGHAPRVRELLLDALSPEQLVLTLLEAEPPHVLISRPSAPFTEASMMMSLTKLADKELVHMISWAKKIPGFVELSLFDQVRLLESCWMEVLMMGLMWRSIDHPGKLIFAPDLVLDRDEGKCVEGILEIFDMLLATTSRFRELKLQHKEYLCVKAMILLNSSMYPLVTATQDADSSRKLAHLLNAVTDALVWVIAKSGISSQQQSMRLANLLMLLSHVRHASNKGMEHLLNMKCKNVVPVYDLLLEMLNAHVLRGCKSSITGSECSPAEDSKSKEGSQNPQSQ
Chain of Thyrotropin receptor (Homo sapiens) (P16473 whole entry, looked up): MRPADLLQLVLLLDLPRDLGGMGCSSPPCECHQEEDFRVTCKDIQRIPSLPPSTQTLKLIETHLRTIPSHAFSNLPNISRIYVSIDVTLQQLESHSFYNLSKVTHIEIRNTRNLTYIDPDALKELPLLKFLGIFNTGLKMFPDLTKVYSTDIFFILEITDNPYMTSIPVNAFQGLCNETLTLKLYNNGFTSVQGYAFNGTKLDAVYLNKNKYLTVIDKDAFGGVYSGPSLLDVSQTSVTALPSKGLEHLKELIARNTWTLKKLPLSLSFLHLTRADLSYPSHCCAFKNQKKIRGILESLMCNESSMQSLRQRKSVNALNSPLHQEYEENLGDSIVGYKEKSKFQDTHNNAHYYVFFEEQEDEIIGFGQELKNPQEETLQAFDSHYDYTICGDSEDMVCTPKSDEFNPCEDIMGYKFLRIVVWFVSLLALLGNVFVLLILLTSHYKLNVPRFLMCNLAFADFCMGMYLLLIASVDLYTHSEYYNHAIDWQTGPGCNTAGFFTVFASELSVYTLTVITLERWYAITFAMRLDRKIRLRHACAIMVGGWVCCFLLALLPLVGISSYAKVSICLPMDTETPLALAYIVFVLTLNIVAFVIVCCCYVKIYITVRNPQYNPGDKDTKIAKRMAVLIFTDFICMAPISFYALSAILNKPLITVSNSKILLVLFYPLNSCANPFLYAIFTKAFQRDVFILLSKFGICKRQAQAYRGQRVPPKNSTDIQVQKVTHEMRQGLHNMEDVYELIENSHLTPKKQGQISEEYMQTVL
Chain of Thyrotropin-releasing hormone receptor (Homo sapiens) (P34981 whole entry, looked up): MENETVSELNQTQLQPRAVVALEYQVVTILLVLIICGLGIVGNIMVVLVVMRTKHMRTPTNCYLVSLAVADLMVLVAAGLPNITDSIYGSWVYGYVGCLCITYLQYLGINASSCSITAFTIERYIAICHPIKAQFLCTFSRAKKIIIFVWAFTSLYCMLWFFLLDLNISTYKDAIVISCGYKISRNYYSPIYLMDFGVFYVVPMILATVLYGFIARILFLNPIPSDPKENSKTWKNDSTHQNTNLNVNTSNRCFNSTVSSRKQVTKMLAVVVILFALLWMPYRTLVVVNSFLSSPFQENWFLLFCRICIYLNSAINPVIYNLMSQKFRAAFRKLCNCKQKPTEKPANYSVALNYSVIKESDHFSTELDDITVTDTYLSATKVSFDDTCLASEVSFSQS

Row | SMILES | Potency [1] | Potency [2] | Potency [3] | Potency [4] | Potency [5] | outcome [6] | Potency [7] | Potency [8] | Potency [9] | Potency [10] | Potency [11] | Potency [12] | Potency [13] | Potency [14] | Potency [15] | Potency [16] | outcome [17] | Potency [18] | Potency [19]
1 | CN1C(C(=O)Nc2ccccn2)=C(O)c2ccccc2S1(=O)=O | inactive | inactive | inactive | inactive | inactive | inactive | inactive | inactive | inactive | inactive | inactive | inactive | inactive | inactive |  |  |  |  | 
2 | COC(=O)C1=C(C)NC(C)=C(C(=O)OCCN(C)Cc2ccccc2)C1c1cccc([N+](=O)[O-])c1 (stereo not given) | inactive | 68.2 µM (active) | 68.2 µM (active) and 29.8 µM (active) | 60.8 µM (active) | inactive | inactive | inactive | 54.2 µM (active) and 18.8 µM (active) | inactive |  | 30.5 µM (active) | inactive | inactive | inactive | 60.8 µM (active) | 30.5 µM (active) |  |  | 
3 | C=CC(C)(CCC=C(C)C)OC(C)=O (stereo not given) | inactive | inactive | inactive | inactive | inactive | inactive | inactive | inactive |  | inactive | inactive | inactive | inactive | inactive | inactive | inactive | inactive |  | 
4 | CCCCNS(=O)(=O)c1ccccc1 |  | inactive | inactive | inactive | inactive | inactive | inactive | inactive | inactive | inactive | inactive | inactive | inactive | inactive | inactive | inactive | inactive | inactive | inactive
5 | OC[C@H]1O[C@@H]2O[C@H]3[C@H](O)[C@@H](O)[C@@H](O[C@H]4[C@H](O)[C@@H](O)[C@@H](O[C@H]5[C@H](O)[C@@H](O)[C@@H](O[C@H]6[C@H](O)[C@@H](O)[C@@H](O[C@H]7[C@H](O)[C@@H](O)[C@@H](O[C@H]8[C@H](O)[C@@H](O)[C@@H](O[C@H]1[C@H](O)[C@H]2O)O[C@@H]8CO)O[C@@H]7CO)O[C@@H]6CO)O[C@@H]5CO)O[C@@H]4CO)O[C@@H]3CO | inactive | inactive | 61.3 µM (active) and inactive | inactive |  | inactive | inactive | inactive | inactive |  | 24.4 µM (active) and inactive | inactive | inactive | inactive | inactive |  |  |  | 
6 | Nc1ccc(S(=O)(=O)Nc2cnc3ccccc3n2)cc1 | inactive | inactive | inactive | inactive |  | inactive | inactive | inactive | inactive |  | inactive | inactive | inactive |  |  |  | inactive | inactive | inactive
